# Screening results: PubChem, National Center for Advancing Translational Sciences (NCATS)
# p53 reactivation – mutant p53 re-activation in reporter cells | Potency, µM (doses to about 92.2 µM), for the others: top-dose activity change, positive = activation, actives largely listed as activators | actives 0.063% (n = 320,000) | AID 504706 | H1299 p53-A138V BP100-luciferase reporter, luminescence, 24 h; note: potency is the fitted concentration of half-maximal effect; % of control where 0% means no effect; nearly all actives have a fitted effect of over 45% in size
#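 H1299 (p53-null), stable ts p53-A138V + BP100-Luc; 1000 cells/well, Opti-MEM/10% FBS; cpd 4 pt, 1:5; 24 h, 37 deg C, 5% CO2; detection reagent 10 min RT; luminescence.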
# PTHR1 ag – PTHR1 (human) receptor agonism; Q03431; HEK293 GP2 PTHR1 cells, GloSensor cAMP luminescence, 1 h; Potency, µM (top dose mostly 115 µM), for inactives: top-dose activation, hits mostly activators; actives 0.075% (n = 410,000); AID 743266; note: potency is the fitted concentration of half-maximal effect; nearly all actives have a fitted effect of over 55% in size
# Target sequence (Q03431 whole entry, looked up): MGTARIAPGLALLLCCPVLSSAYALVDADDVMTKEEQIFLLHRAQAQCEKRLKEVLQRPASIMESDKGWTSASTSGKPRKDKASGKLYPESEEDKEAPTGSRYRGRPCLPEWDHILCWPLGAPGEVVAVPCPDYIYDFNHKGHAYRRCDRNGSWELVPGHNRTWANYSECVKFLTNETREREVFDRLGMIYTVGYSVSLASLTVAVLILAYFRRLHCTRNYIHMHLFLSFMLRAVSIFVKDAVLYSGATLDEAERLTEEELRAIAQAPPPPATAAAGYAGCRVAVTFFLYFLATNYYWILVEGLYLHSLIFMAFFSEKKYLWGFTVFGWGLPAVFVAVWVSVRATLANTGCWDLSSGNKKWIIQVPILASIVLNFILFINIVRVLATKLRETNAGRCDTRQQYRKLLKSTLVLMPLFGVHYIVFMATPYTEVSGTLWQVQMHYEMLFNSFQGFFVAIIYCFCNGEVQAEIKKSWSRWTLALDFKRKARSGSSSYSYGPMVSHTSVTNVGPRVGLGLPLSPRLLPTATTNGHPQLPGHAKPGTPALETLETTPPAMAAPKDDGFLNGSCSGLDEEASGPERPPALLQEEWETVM
#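 HEK-293-derived GP2 cells expressing PTHR1 and a GloSensor cAMP reporter, 3,000/well, plated overnight, given luciferin plus IBMX (each 0.5 mM as added) for 1 h at 37 °C, then compound for 1 h at 37 °C. Luminescence was read after 15 min at room temperature.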
# BRCA1 expr up – activators of BRCA1 expression; Potency, µM (doses to about 46.1 µM), for the others: top-dose activation, most hits filed as activators; MCF7-BRCA1-FFLuc reporter, luminescence, 48 h; response scale: scaled: vehicle 0%, 10 µM genistein 100%; actives 1.1% (n = 380,000); note: potency is the fitted concentration of half-maximal effect; nearly all actives have a fitted effect of over 80% in size
#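 Compounds are tested at multiple concentrations on MCF7 BRCA1-luciferase reporter cells seeded at 2000 per well; after 48 h, a single luminescence end-point is taken and curves fitted to the normalized data.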
# RGS4 inhibitor – blocks human RGS4-accelerated GTP hydrolysis; P49798; Transcreener GDP fluorescence polarization, RGS4-accelerated GTP hydrolysis; Potency, µM (highest dose often 114 µM), without a hit: at the highest dose activity change, negative = inhibition, most hits filed as inhibitors; actives 0.039% (n = 390,000); AID 504845; note: potency is the fitted concentration of half-maximal effect; % is set by controls: 0 for no effect and ±100 for the full control effect; nearly all actives have a fitted effect of over 75% in size
#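 MLSMR compounds (23 nl, pin-transferred) preincubated 10 min at room temperature with a 500nM (2x) first reagent, then RGS4 at 900nM (2x) plus Transcreener GDP mix added; fluorescence polarization (620/688 nm) read before and after 90 min at 30 °C.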
# LDHA inh – LDHA (human) enzyme inhibition | P00338 | purified LDHA, NADH/diaphorase-resazurin fluorescence; hits give low values | activity change, % (values are at about 110 or 230 µM) | actives 0.15% (n = 480,000); in the data active = activity change below about -30%; inconclusive = mostly about -25% to -30%;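 note: plate controls were DMSO wells for no effect and wells without enzyme for full effect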
#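 Resorufin fluorescence (ex540/em590), read at 0 and 20 min after diaphorase/resazurin addition, reports the NADH left after a 5 min room-temperature reaction of 2 nM human LDH5 with 0.06 mM NADH and 0.2 mM pyruvate.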
# * = called active by the depositor; i = inactive; ? = inconclusive; nt = no result shown; ! = repeats disagree; [ ] = remark or other dose. The list is not random: actives were taken first. Their share in the collection is about 1.1%. Unless noted, calls come from the whole dose curve; as a rule, active = well fitted curve in the direction sought with a large enough effect; inconclusive = small, poorly fitted or top-dose-only effect, or another doubt; inactive = no such curve, though single readings can be large; an effect the other way counts as inactive or inconclusive.
SMILES,p53 reactivation,PTHR1 ag,BRCA1 expr up,RGS4 inhibitor,LDHA inh
COCCCC1CCN(C(=O)c2cc(COc3cc(C)ccc3C)on2)CC1,?,-26%,3.2µM*,12%,-1
Cc1cccnc1NC(=S)NC(=O)c1oc2ccccc2c1C,?,-30%,2.8µM*,-21%,-5
Cc1cc(/C=C(\C#N)C(=O)Nc2ccccc2)c(C)n1-c1cccnc1,?,-33%,5.6µM*,28%,-10
COc1ccc(-c2noc(-c3ccoc3C)n2)cc1,16%,-47%,11µM*,18%[56.9 µM],-6
O=C(NCCSc1ccccc1)c1cccnc1,?,-8%[57.5 µM],14µM*,13%,-13
O=C(CNC(=O)c1ccc([N+](=O)[O-])cc1)c1ccccc1,?,i,6.3µM*,11%,3
C/C(=N\NC(=O)c1ccccc1)c1cccc(Br)c1,-1%,-15%,10µM*,-3%,-2
COc1ccc(-c2cc(C(=O)Nc3cccc(C(C)=O)c3)no2)cc1,0%,-1%[57.5 µM],24%,-18%,0
O=C(O)c1cc2ccccc2c2cccnc12,nt,nt,nt,nt,10
Cc1ncc(-c2ccc(S(=O)(=O)Nc3cccc(Cl)c3C)cc2)o1,nt,nt,nt,nt,-31*
O=C(CCN1C(=O)c2cccc3cccc(c23)C1=O)N1CCOCC1,19%,i,13µM*,-4%,-3
O=C(Oc1ccc2c(-c3cc4cc(Br)ccc4oc3=O)cc(=O)oc2c1)N1CCOCC1,nt,nt,nt,nt,3
O=C(/C=C/c1ccccc1Cl)NCc1cccs1,?,-3%,4µM*,-1%,-10
CCCCCC(=O)Nc1ccc2oc(-c3cncc(Br)c3)nc2c1,9%,i,53%,6%,-9
Cc1ccc(Cl)cc1NC(=O)Nc1cn(CC(C)C)c(=O)c2ccccc12,nt,i,nt,-35%,-40*
COc1cccc(CN2CCN(Cc3cc(OC)c(OC)c(OC)c3)CC2)c1OC,-13%,-6%,-45%,-14%,-35*
CCOc1ccc(Br)cc1C1C(C#N)=C(N)Oc2cc3c(cc21)OCO3 (configuration not stated),nt,nt,nt,nt,59
CCN1CCN(CCOc2ccccc2-c2ccccc2)CC1,-2%,?,-24%,6%,-34*
O=C(NCc1ccccc1)c1ccc([N+](=O)[O-])cc1,nt,i,6%,nt,-4
O=C(Nc1ccc2c(c1)oc1ccccc12)N1CCOCC1,?,-3%[57.5 µM],6.3µM*,-13%,-6
Cc1ccccc1CNC(=O)Cc1cccs1,12%,0%,13µM*,-10%,1
Cc1ccc(NC(=O)CN(C)C(=O)CCc2ncc(-c3ccc(C)c(C)c3)o2)cc1,nt,nt,nt,nt,2
c1ccc(OCCCCN2CCC(c3nc4ccccc4s3)CC2)cc1,nt,nt,nt,nt,-14
COc1ccc(C(C)=O)cc1COC(=O)c1ccc(C#N)cc1,nt,nt,nt,nt,0
COc1ccc(NC(=O)c2c(NC(=O)COc3ccccc3)sc3c2CCC(C(C)(C)C)C3)cc1 (configuration not stated),nt,i,nt,1%,-8
SMILES,p53 reactivation,PTHR1 ag,BRCA1 expr up,RGS4 inhibitor,LDHA inh
c1ccc(CCCc2nc(-c3cccnc3)no2)cc1,?,i,72%,8%,-1
C/C(=N\NC(=O)c1ccc(O)cc1)c1ccc(NC(=O)Cc2ccccc2)cc1,6%,i,8.9µM*,-12%,-1
O=C(O)c1ccccc1C(=O)Nc1ccc(-c2csc(-c3ccccc3)n2)cc1,?,-27%,7.1µM*,-12%,-6
O=C(NC(=S)NC1CCCCC1)c1ccc(F)cc1,?,-28%,11µM*,-42%,-1
COc1ccc(-c2nc3ccccc3c(=O)n2O)cc1,4%,50µM*,-1%,30%,4
Cc1oc(-c2ccc(C(=O)NCc3cccnc3)cc2)nc1CS(=O)c1ccccc1 (configuration not stated),nt,nt,nt,nt,1
CCOc1cccc(/C=C/c2ccc3cccc(O)c3n2)c1O,10µM*,-31%,-22%,-13%,13
Cn1c(CC(=O)Nc2cccc(C(F)(F)F)c2)nnc1SCC(=O)c1ccc(C#N)cc1,nt,nt,nt,nt,-32*
CCOc1ccc(-c2nc(CSc3nnc(N)s3)cs2)cc1,23%,-19%[57.5 µM],4µM*,9%,-3
